JMJD2A Tudor inh – JMJD2A Tudor domain (human) inhibition. O75164. Potency, µM (highest dose often 114 µM), for the others: at the highest dose activity change, negative = inhibition, most hits filed as inhibitors. AlphaScreen JMJD2A-Tudor / H3K4me3 peptide binding. 4.4% of 390,000 active; further: potency means the concentration at half of the fitted maximal effect; on the % scale 0 is the no-effect control and ±100 the full control effect; nearly all actives have a fitted effect of over 50% in size
BAZ2B inh – inhibitors of human BAZ2B bromodomain; 4.4% of 360,000 active; Potency, µM (top dose mostly 114 µM), for inactives: at the top dose activity change, negative = inhibition, actives largely listed as inhibitors; AlphaScreen BAZ2B-H3K14Ac peptide displacement; AID 504333; further: potency means the concentration at half of the fitted maximal effect; on the % scale 0 is the no-effect control and ±100 the full control effect; nearly all actives have a fitted effect of over 60% in size
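BAZ2B (50 nM) with biotin-H3(5-23)K14Ac peptide (50 nM) in PBS pH 7.4, 0.01% Tween-20, preformed 30 min, then compound 30 min at room temperature; top concentration 110uM. AlphaScreen streptavidin donor/nickel chelate acceptor beads (10 ug/mL final), 20 min dark, signal read.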
PLK1 PBD block – inhibitors of human PLK1 polo-box domain binding | P53350 | Plk1 PBD binding of FITC phosphopeptide, fluorescence polarization | Potency, µM, for the others: max response, negative = inhibition, usual class: inhibitors | 2.8% of 360,000 active | AID 720504; further: potency means the concentration at half of the fitted maximal effect; series mostly up to about 57 µM; on the % scale 0 is the no-effect control and ±100 the full control effect; nearly all actives have a fitted effect of over 65% in size
Target sequence (P53350 whole entry, looked up, the tested form may be a part): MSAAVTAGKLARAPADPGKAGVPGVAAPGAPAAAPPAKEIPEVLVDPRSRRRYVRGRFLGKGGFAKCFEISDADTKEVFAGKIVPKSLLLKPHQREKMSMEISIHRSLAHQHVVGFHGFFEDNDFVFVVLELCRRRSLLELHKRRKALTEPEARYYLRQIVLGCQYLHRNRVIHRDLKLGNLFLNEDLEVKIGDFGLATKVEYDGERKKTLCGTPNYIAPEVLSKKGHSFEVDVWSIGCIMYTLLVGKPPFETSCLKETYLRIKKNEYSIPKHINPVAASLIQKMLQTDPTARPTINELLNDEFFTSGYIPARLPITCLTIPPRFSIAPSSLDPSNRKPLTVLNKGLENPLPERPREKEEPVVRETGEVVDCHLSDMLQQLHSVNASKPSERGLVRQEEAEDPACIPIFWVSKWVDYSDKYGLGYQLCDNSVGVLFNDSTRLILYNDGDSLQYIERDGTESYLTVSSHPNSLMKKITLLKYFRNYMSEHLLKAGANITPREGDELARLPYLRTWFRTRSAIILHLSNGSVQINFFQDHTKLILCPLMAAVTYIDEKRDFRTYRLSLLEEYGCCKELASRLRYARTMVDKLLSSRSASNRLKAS
PI5P4K alpha inh – inhibitors of human PI5P4K alpha | PI5P4Kalpha enzyme, ADP-Glo luminescence, 60 min; active compounds read low | P48426 | 1.2% of 330,000 active | max response, %; active means max response of -50% or lower; inconclusive means between -30% and -50%; inactive means -30% or higher; further: value at the top dose of about 77 µM; on the % scale 0 is the no-effect control and ±100 the full control effect
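ADP-Glo luminescence end-point after a 60 min room-temperature kinase reaction. PI5P4Kalpha and substrate in HEPES pH 7.4 buffer with EGTA, 0.1% CHAPS and 5% DMSO; ATP at 5 microM final.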
HP1b binding inh – blocks HP1-beta chromodomain binding to methylated histone tails; P83916; AID 540317; AlphaScreen HP1-beta / biotin-H3K9me3 peptide binding; 0.56% of 390,000 active; Potency, µM (titrated, usually from 114 µM), for inactives: at the highest dose activity change, negative = inhibition, actives largely listed as inhibitors; further: potency means the concentration at half of the fitted maximal effect; nearly all actives have a fitted effect of over 70% in size
Target sequence (P83916 whole entry, looked up): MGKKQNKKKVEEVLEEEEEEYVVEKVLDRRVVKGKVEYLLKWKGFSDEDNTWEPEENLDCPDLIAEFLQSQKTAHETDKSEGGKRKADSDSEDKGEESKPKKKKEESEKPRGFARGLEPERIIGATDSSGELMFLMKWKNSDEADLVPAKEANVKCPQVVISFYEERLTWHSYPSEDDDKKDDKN
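HP1-beta protein (50 nM final) preincubated 30 min at room temperature with biotinylated H3(1-18)K9me3 peptide (50 nM) in PBS pH 7.4, 0.01% Tween-20, then compound added for 30 min. AlphaScreen streptavidin donor/nickel chelate acceptor beads (10 ug/mL final), 30 min dark, luminescence read.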
G9a block – blocks human histone lysine methyltransferase G9a | Q96KQ7 | G9a H3K9 monomethylation, AlphaScreen, 2 h | Potency, µM (top dose mostly 102 µM), for inactives: at the highest dose activity, negative = inhibition, usual class: inhibitors | 8.8% of 350,000 active | AID 504332; further: potency means the concentration at half of the fitted maximal effect; on the % scale 0 is the no-effect control and ±100 the full control effect; nearly all actives have a fitted effect of over 75% in size
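Step 1: enzyme (final 20 nM) with compound, 15 min RT. Step 2: substrate peptide 500 nM and SAM 20 uM, 2 h RT. Step 3: anti-H3K9me1 antibody and AlphaScreen beads, 10 min, then plate read.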
* = called active by the depositor; ? = inconclusive; · = no result shown; ! = not confirmed by another sample; [ ] = dose if it differs, or a comment. Sampled rows, rich in hits. Any-hit rate of the full collection: about 12%. Unless noted, the call rests on the fitted dose curve; in most records, active means well fitted curve in the direction sought with a large enough effect; inconclusive means small, poorly fitted or top-dose-only effect, or another doubt; inactive means no such curve, though single readings can be large; an effect the other way counts as inactive or inconclusive.

SMILES	JMJD2A Tudor inh	BAZ2B inh	PLK1 PBD block	PI5P4K alpha inh	HP1b binding inh	G9a block
O=C(Nc1nc2ccc(F)cc2s1)c1nc(S(=O)(=O)Cc2ccccc2F)ncc1Cl	-26.1%	-11.4%	·	·	93.8%	33.1%[59 µM]
COc1ccc(Cc2nnc(NS(=O)(=O)c3ccc(NC(C)=O)cc3)s2)cc1	7.1%	6.8%	-12.8%	0.3	24.9%	-21.0%
O=C(CCN1CCC(c2ccccc2)C1)c1cccs1 (configuration not stated)	-13.5%	-3.9%	21.2µM*	·	4.8%	?
O=C(NCCCN1CCCCC1)c1cc(Sc2ccc(Cl)cc2)nc2ccccc12	-22.0%	-10.2%	·	·	11.6%	-5.0%[59 µM]
O=C(NNc1ccccc1[N+](=O)[O-])NC1CCCCC1	-9.4%	-19.4%	-18.9%	0.6	19.7%	50.1µM*
CN(C)NC(=S)NC(=O)C12CC3CC(CC(C3)C1)C2	?	?	-10.9%	2.4	10.0%	-41.8%
O=C(CN1CCN(c2ccc(F)cc2)CC1)Nc1ccc(S(=O)(=O)N2CCOCC2)cc1	-16.4%	-24.0%	-0.3%	-0.4	21.3%	8.1%
O=C1c2cc(CO)cc(O)c2C(=O)c2c(O[C@@H]3OC(CO)[C@@H](O)[C@@H](O)[C@@H]3O)cccc21 (some centres not stated)	-25.2%	·	-8.6%	-11.2	7.0%	·
O=C(Cn1c(=O)n(Cc2ccc(C(=O)NCc3ccccc3Cl)cc2)c(=O)c2ccccc21)Nc1ccc(F)c(Cl)c1	-17.1%	-5.6%	·	·	8.5%	2.3%[59 µM]
Cc1cccc(N=Nc2ccc(O)c3ncccc23)c1	31.6µM*	8.91µM*	-14.2%	-28.7	?	7.08µM*
Cc1cc(C2C(C#N)=C(N)SC(N)=C2C#N)c(C)s1	?	-6.1%	11.8%	-55.6*	18.1%	1.26µM*
O=C(COc1ccccc1)Nc1ccc(S(=O)(=O)N2CCCCCC2)cc1	-3.8%	3.0%	-3.1%	4.3	15.0%	-5.4%[12.7 µM]
C=CCOc1ccc(CNC(C)(C)CO)cc1OC	-8.8%	-28.0%	-0.8%	-5.9	10.6%	110.3%[59 µM]
O=C1/C(=C\c2ccco2)CCC/C1=C\c1ccco1	44.7µM*	44.7µM*	5.0%	?	44.7µM*	?
CC1CCN(CCCCOc2cccc(Br)c2)CC1	1.78µM*	?	-5.2%	-3.5	?	8.91µM*
COCCNC(=O)COc1ccc(Br)cc1Cl	0.3%	-5.0%	2.6%	1.3	38.3%	-2.7%[12.7 µM]
COc1ccc(-c2cnc3c(NC(C)=O)cc(-c4ccsc4)cn23)cc1OC	·	·	23.8µM*	?	·	·
COC(=O)c1c(NC(=O)C2COc3ccccc3O2)sc2c1CCN(Cc1ccccc1)C2 (configuration not stated)	?	-9.7%	5.9%	7.7	11.3%	79.4µM*
COC(=O)c1ccccc1NC(=O)c1nc(S(=O)(=O)Cc2ccccc2)ncc1Cl	-21.5%	-19.6%	?	4.2	9.8%	-6.3%
Cc1cccc(C#Cc2ccccc2)n1	?	-8.2%	-19.6%	-12.4	54.6%	20µM*!
COC(=O)c1ccccc1NC(=O)N1CCN(c2ccc(OC)cc2)CC1	?	?	-5.6%	2.2	?	39.8µM*
Cc1ccc(SC2=NS(=O)(=O)c3ccccc32)c(C)c1	-10.8%[57.1 µM]	·	·	·	1.3%[57 µM]	·
Cc1cccc(NC(=O)c2cc(NC(=O)C3CCCCC3C(=O)O)ccc2N2CCCCC2)c1 (configuration not stated)	-34.4%	-1.2%	?	·	2.2%	-20.7%[59 µM]
CCOC(=O)c1c(NC(=O)c2ccccc2Br)sc2c1CCc1ccccc1-2	-13.3%	8.7%	6.7µM*	·	-4.3%	1.41µM*
O=C(CSc1ncn[nH]1)Nc1ccc(OCc2ccccc2)cc1	-14.5%	·	-2.8%	8.4	32.1%	?
SMILES	JMJD2A Tudor inh	BAZ2B inh	PLK1 PBD block	PI5P4K alpha inh	HP1b binding inh	G9a block
COc1ccc2ccc3c(c2c1)N=C[C@]1(O3)N(C)c2ccccc2C1(C)C	-28.2%[11.4 µM]	50.1µM*	2.99µM*	?	?	28.8%[0.501 µM]
CCc1n(CC(O)COCc2ccccc2)c2ccccc2[n+]1C (configuration not stated)	?	?	1.4%	3.1	23.8%	44.7µM*
CCOC(=O)/C(=N\Nc1cc(C(F)(F)F)ccc1Cl)N(CC)CC	-30.1%	?	-0.1%	·	7.0%	3.55µM*
COc1ccc(OC)c(-n2c(=O)c3ccccc3c3ccccc3c2=O)c1	?	?	?	-3.9	23.3%	10µM*
Cc1ccc(/C=N/Nc2ccc(F)cc2)s1	?	?	-13.0%	7.2	-7.9%	50.1µM*
Cc1ccc(C(=O)Nc2ccc(C(=O)O)cc2)cc1S(=O)(=O)N1CCC(C)CC1	0.7%	-0.6%	·	·	48.5%	3.4%[59 µM]
O=C1CCC/C1=C/Nc1ccc2c(c1)OCO2	-4.2%	?	0.3%	5.3	23.6%	?
Cc1ccccc1N1CCN(C(=S)c2ccc([N+](=O)[O-])cc2)CC1	?	?	16.8µM*	-8.2	?	12.6µM*
Nn1c(=O)c2ccccc2n2c(SCc3ccc(C(F)(F)F)cc3)nnc12	-19.3%	4.8%	?	-3.0	16.5%	3.98µM*
COC(=O)c1ccccc1NC(=O)COC(=O)c1ccco1	?	50.1µM*	-9.4%	-27.6	6.5%	8.7%
CCCN1CNc2c(c(=O)[nH]c(=S)n2CCc2ccc(C)cc2)C1	-2.0%	·	·	·	42.0%	·
COc1ccc(F)cc1S(=O)(=O)N1CCCC(C)C1 (configuration not stated)	-4.7%	7.3%	-10.2%	·	14.4%	18.2%[59 µM]
CCOC(=O)C1C(C(=O)OC)=C(c2ccc(F)cc2)c2ccccc2N1S(=O)(=O)C(F)(F)F (configuration not stated)	-2.1%	·	-12.4%	-1.5	55.3%	1.4%[59 µM]
CCC(CO)Oc1cc(NCc2cccc(O)c2)c2ncn(C(C)C)c2c1 (configuration not stated)	-26.2%	·	2.1%	-1.8	9.9%	·
Cc1ccc(C(=O)CSc2nnc3ccc4ccccc4n23)cc1	2.6%	-12.1%	·	·	56.1%	-27.5%[59 µM]
N#CCCn1c(=O)c(-c2ccccc2)nc2cnc(N3CCNCC3)nc21	·	·	·	·	·	-10.5%[12.7 µM]
COc1ccc(CCNC(=O)CCCC(=O)n2nc(C)c3ccccc32)cc1OC	-16.5%	-10.2%[57.1 µM]	?	-3.1	29.9%	79.4µM*
CCOC(=O)CNNC(=O)Nc1ccc(Cl)c(Cl)c1	-7.0%	-0.4%	-5.1%	0.5	32.9%	26.1%
